A selection: hits, their analogues and other compounds. The true share with any hit is near 27%.
CYP2C19 inh: blocks human cytochrome P450 2C19; inhibition, % at 5 µM; 21% of 96,000 active; CYP2C19 Supersomes, luciferin-H EGE luminescence, 30 min; P33261; AID 778;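 active = CYP2C19 inhibition above a set limit at 5 µM in the primary screen, cut at about 50% in these data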;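 note: plate controls were negative control wells for no effect and 2.5 mM tranylcypromine positive control for full effect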
sEH activator: activators of human soluble epoxide hydrolase | purified human sEH enzymatic activity, activator screen | 0.04% of 91,000 active | P34913 | activation, % at 2 µM; in the data active = activation above about 37%
CYP2C19 act: activators of human cytochrome P450 2C19; recombinant CYP2C19, luciferin-H EGE luminescence; stronger effect = higher value; 0 = fully inhibited enzyme, 1 = untreated enzyme; activation factor at 5 µM; 96,000 tested, under 10 active; AID 1025;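 active = activation factor of at least 2 at 5 µM in the primary screen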;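 note: 0 = wells with 2.5 mM tranylcypromine and 1 = vehicle-only wells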
sEH inhibitor: inhibitors of human soluble epoxide hydrolase; inhibition, % at 2 µM; AID 707; recombinant human sEH enzymatic activity assay; 0.34% of 91,000 active; in the data active = inhibition above about 80%
CYP2C9 inhib: blocks human cytochrome P450 2C9; CYP2C9 Supersomes, luciferin-H conversion, luminescence; inhibition, % at 5 µM; 20% of 96,000 active; AID 777;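 active = blocking of liver enzyme CYP2C9 beyond about 50% at 5 µM, limit read from the data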
Target sequence (P11712 whole entry, looked up): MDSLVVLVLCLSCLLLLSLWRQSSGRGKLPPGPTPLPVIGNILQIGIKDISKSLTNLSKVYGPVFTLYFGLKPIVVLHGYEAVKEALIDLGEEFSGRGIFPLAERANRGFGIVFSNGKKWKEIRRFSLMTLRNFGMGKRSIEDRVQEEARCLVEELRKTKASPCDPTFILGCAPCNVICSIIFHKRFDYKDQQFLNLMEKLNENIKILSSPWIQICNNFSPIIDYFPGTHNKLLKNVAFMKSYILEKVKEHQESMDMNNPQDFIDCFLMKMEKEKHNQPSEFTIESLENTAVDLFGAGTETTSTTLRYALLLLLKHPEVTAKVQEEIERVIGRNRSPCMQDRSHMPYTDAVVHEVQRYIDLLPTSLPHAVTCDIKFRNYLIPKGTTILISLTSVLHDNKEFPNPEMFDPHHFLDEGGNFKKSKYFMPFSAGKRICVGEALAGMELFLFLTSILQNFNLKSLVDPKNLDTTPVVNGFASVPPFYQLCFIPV
CYP2C9 act: activators of human CYP2C9 | P11712 | recombinant CYP2C9, luciferin-H conversion, luminescence; stronger effect = higher value; factor 1 = untreated enzyme, 0 = blocked | activation factor at 5 µM | 1.4% of 96,000 active;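 active = activation factor of 2 or more for CYP2C9 at a 5 µM dose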;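 note: 0 = sulfaphenazole-blocked wells and 1 = vehicle-only wells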
Starred values were filed as active, the others as inactive; nt = not tested or not shown.

SMILES	CYP2C19 inh	sEH activator	CYP2C19 act	sEH inhibitor	CYP2C9 inhib	CYP2C9 act
Cc1ccc(S(=O)(=O)N(CCO)Cc2cc3ccc(C)c(C)c3[nH]c2=O)cc1	6.0	-6.1	0.9	6.8	29.4	0.7
CCc1nc(SCc2cccnc2)c2c(=O)n(C)c(=O)n(C)c2n1	94.3*	nt	0.1	nt	41.5	0.6
CCCCCCCCn1c(N2CCN(c3cccc(Cl)c3)CC2)nc2c1c(=O)[nH]c(=O)n2C	14.7	8.9	0.9	-12.2	51.8*	0.5
COc1ccc2nc(SCC(=O)Nc3cc(C)on3)[nH]c2c1	43.0	-11.0	0.6	8.4	39.4	0.6
CCn1cc(C(=O)NCc2ccco2)c(=O)c2cc(S(=O)(=O)N3CCCCCC3)ccc21	49.4	-13.5	0.5	15.3	86.3*	0.1
Cc1nnc(SCC(=O)Nc2ccc3c(c2)OCCO3)n1N	-1.9	2.0	1	-3.2	-2.7	1
CCn1cc(C(=O)NCc2ccco2)c(=O)c2cc(S(=O)(=O)N3CC(C)CC(C)C3)ccc21 (centres undefined)	9.0	-5.4	0.9	7.3	58.5*	0.4
O=C1CN(C(=O)COC(=O)COc2ccc3c(c2)CCC3)c2ccccc2N1	4.2	6.7	1	-8.7	1.0	1
Cc1cc(=O)oc2cc(OCC3CC(c4ccc(Br)cc4)=NO3)ccc12 (centres undefined)	24.0	7.5	0.8	-8.1	30.4	0.7
COc1cccc(Nc2ncnc3nc[nH]c23)c1	12.5	-1.1	0.9	2.7	16.3	0.8
NC(=O)CSc1oc(-c2ccc(F)cc2)nc1S(=O)(=O)c1ccccc1	85.2*	nt	0.1	nt	38.2	0.6
Cc1ccc(NC(=O)NC2CCCN2S(=O)(=O)c2ccc(Cl)cc2)cc1 (centres undefined)	72.6*	-24.5	0.3	24.1	86.9*	0.1
O=c1nc(NCc2ccco2)sc2ncccc12	-8.8	-2.5	1.1	5.4	6.8	0.9
CCN(Cc1nc2ccccc2c(=O)[nH]1)Cc1cc(=O)oc2cc(OC)ccc12	45.8	4.0	0.5	-6.1	51.5*	0.5
Cn1c(SCC(=O)c2ccc(-c3ccccc3)cc2)nnc1-c1ccco1	67.6*	-8.5	0.3	4.4	56.2*	0.4
O=c1c2ccccc2c(/C=N/n2cnnc2)c(O)n1-c1ccccc1F	-2.6	nt	1	nt	58.3*	0.4
C=CCn1c(SCC(=O)Nc2ccccc2)nc2scc(-c3cccs3)c2c1=O	83.0*	-10.6	0.2	11.3	99.5*	0
COc1ccc(NC(=O)/C(Cl)=C(/Cl)S(=O)Cc2ccccc2)cn1 (centres undefined)	50.8*	-0.8	0.5	1.1	92.2*	0.1
COc1cccc(-c2nnc(SCC(=O)Nc3cc(C)ccc3OC)n2N)c1	18.4	-3.0	0.8	1.6	17.2	0.8
CCOC(=O)C1=C(O)c2ccccc2C(=O)/C1=C\c1ccc(CC)cc1	89.3*	11.3	0.1	-11.2	96.6*	0
CCCOc1ccc(/C=N/NC(=O)C2CCCN2S(=O)(=O)c2ccc(Cl)cc2)cc1 (centres undefined)	26.3	-3.3	0.7	2.5	41.0	0.6
CCS(=O)(=O)c1ccc2oc(Nc3ccccc3C)nc2c1	59.0*	8.7	0.4	-7.5	54.2*	0.5
Cc1ccn2c(C(=O)N/N=C\c3cccs3)c(C)nc2c1	46.7	-11.7	0.5	11.8	51.6*	0.5
N#Cc1c(N)n(CCc2ccc(F)cc2)c2nc3ccccc3nc12	99.2*	-21.7	0	24.1	80.2*	0.2
Cc1nc2cc(NCc3nc4ccccc4n3Cc3ccccc3)ccc2n1C	49.1	2.5	0.5	-1.3	27.8	0.7
SMILES	CYP2C19 inh	sEH activator	CYP2C19 act	sEH inhibitor	CYP2C9 inhib	CYP2C9 act
O=C(CSc1nnc(-c2ccco2)n1Cc1ccccc1)OC1CCCCC1	21.4	0.1	0.8	-1.2	-5.5	1.1
NC(=O)C1CCN(C(=O)CSc2nc3c(c(-c4ccccc4)n2)CCCC3)CC1	14.1	14.6	0.9	-9.0	72.8*	0.3
CCOc1ccc(N2C(=O)CN=C2Nc2ccccc2F)cc1	3.7	0.2	1	1.4	7.5	0.9
O=[N+]([O-])c1ccc2nc(/C=C/c3ccc(Cl)cc3)[nH]c2c1	31.8	-18.8	0.7	19.5	43.0	0.6
CCOC(=O)c1c(C)[nH]c(C)c1C(=O)COC(=O)[C@@H]1CCCN1S(=O)(=O)c1ccc(Cl)cc1	93.4*	-1.5	0.1	3.8	80.0*	0.2
CCOC(=O)CNC(=O)CSc1nnc(Cn2c(=O)sc3ccccc32)n1-c1ccccc1C	5.0	-1.7	0.9	2.9	28.5	0.7
COc1ccc(CN(Cc2nc3ccccc3c(=O)[nH]2)C(=O)C(C)(C)C)cc1	27.5	5.2	0.7	-3.0	3.5	1
CN1CCN(C2=C(Cl)C(=O)N(c3cccc(Cl)c3)C2=O)CC1	15.0	-1.5	0.8	0.3	11.4	0.9
C=CCn1c(SCC(=O)Nc2sccc2C(N)=O)nc2ccc(Cl)cc2c1=O	-1.9	1.4	1	-1.8	17.9	0.8
O=C(Nc1cccc(Cl)c1)N1CCN2C(=O)c3ccccc3C12c1ccccc1 (centres undefined)	48.6	nt	0.5	nt	57.2*	0.4
CN(Cc1ccccc1)C(=O)Cn1c(=O)oc2cc(S(=O)(=O)NCc3ccccc3)ccc21	6.6	21.0	0.9	-22.3	3.5	1
COc1cccc2c1N1C(=O)c3c(C(=O)O)cccc3C1CC2(C)C (centres undefined)	-2.2	-11.4	1	11.0	70.2*	0.3
Cc1cc(C(=O)CN2CC(C)OC(C)C2)c(C)n1-c1ccccc1 (centres undefined)	4.4	nt	1	nt	8.2	0.9
CCCc1cc(=O)[nH]c(SCC(=O)N2CCN(S(=O)(=O)c3ccc(C)cc3)C2)n1	12.2	-4.5	0.9	3.0	12.7	0.9
Cc1oc2c(c1C(=O)Nc1cccc(C(=O)O)c1)CCCC2	-5.7	-11.4	1.1	9.8	17.5	0.8
CSc1oc(-c2ccc(F)cc2)nc1S(=O)(=O)c1ccccc1	nt	-6.8	nt	7.2	nt	nt
COc1ccc(N(Cc2cc(=O)[nH]c3ccccc23)C(=O)c2ccco2)cc1	5.2	-3.5	0.9	3.3	62.7*	0.4
CC1(C)CCCC2=C1CC1C(=O)N(Cc3cccnc3)C(=O)C1C2 (centres undefined)	28.3	nt	0.7	nt	32.0	0.7
Cn1c(=O)cc(OCCCC(=O)NC2CCCC2)c2ccccc21	10.2	-0.7	0.9	-0.1	-12.0	1.1
CCCNS(=O)(=O)c1cc(Br)cc2c1N(C(=O)CC)CC2	36.2	nt	0.6	nt	-57.8	1.6
Nc1c(Cl)cc2c(c1Oc1ccccc1)C(=O)c1ccccc1C2=O	5.5	-4.3	0.9	7.3	11.4	0.9
CCCCC(=O)OCC(=O)c1[nH]c(C)c(C(=O)OCC)c1C	-13.3	-4.6	1.1	7.1	83.3*	0.2
CSc1nnc(-c2cc3ccccc3cc2O)n1C	5.9	1.7	0.9	-1.3	12.1	0.9
CC(C)Cn1c(CN2CCCCC2C)nc2c1c(=O)n(C)c(=O)n2C (centres undefined)	7.6	-15.3	0.9	15.2	12.0	0.9
COc1ccc(-c2noc(CSc3nc4ccccc4c(=O)n3-c3ccccc3)n2)cc1	8.9	18.7	0.9	-15.9	32.3	0.7
